# Compound activity deposited in PubChem BioAssay by Center for Chemical Genomics, University of Michigan.
# HIV TAR-Tat – HIV-1 TAR-Tat binding disruption. hit rate 0.6% among 100,000. z-score (no concentration beside the values). HIV-1 TAR RNA, Tat peptide displacement FRET; stronger effect = higher value. AID 1259389; active means z-score of 3 or more in at least 2 runs
# CDC25B CDK2 inh – human CDC25B-CDK2/CyclinA binding inhibition. HTRF CDC25B-CDK2/CyclinA binding, anti-His/anti-Flag; stronger effect = higher value. z-score (test concentration not listed). hit rate 0.72% among 94,000. AID 1259370; in the data active means z-score above about 3.2
# * = called active by the depositor; x = no result shown. Hits are enriched below; roughly 0.86% of the tested compounds scored in any of these assays.
SMILES,HIV TAR-Tat,CDC25B CDK2 inh
O=C(Nc1cccc(O)c1)c1cccc(N2C(=O)c3cccc([N+](=O)[O-])c3C2=O)c1,x,5.13*
CCc1nnc(NC(=O)C(=O)c2cc(C)n(-c3ccc(F)cc3)c2C)s1,2.32,-2.82
C(=C\c1nc2ccccc2n1CCOc1ccccc1)/c1ccco1,-6.2,0.36
Nc1n[nH]c2cc(=O)[nH]c(O)c12,x,-0.59
COCCN1CCn2c(nc3cc(NC(=O)NC4CCCCC4)ccc32)C1,-0.33,7.05*
Cc1ccccc1-c1nn2c(-c3ccncc3)nnc2s1,2.57,-1.11
CC1CC(C)CN(C(=O)CSC2=Nc3ccccc3C3=NC(Cc4c[nH]c5ccccc45)C(=O)N23)C1 (stereo unspecified),5.37*,x
C=CCNC(=O)Nc1ccc2nc(-c3ccccc3)c(-c3ccccc3)nc2c1,x,-0.53
Cc1cccc(N2CSC3=C(C#N)C(c4ccccc4)CC(=O)N3C2)c1 (stereo unspecified),-1.13,5.25*
O=C(NCc1cccc(Cl)c1)c1sc(=S)n2c1[nH]c(=O)c1ccccc12,2.85,x
Cc1c(Br)sc(Br)c1-c1ccccc1,x,-1.15
COc1ccc(-n2ccnc(SCC(=O)Nc3ccc(Br)cc3)c2=O)cc1,-0.18,x
CCOc1cc(C2CC(=O)N3CN(c4ccc(CC)cc4)CSC3=C2C#N)ccc1O (stereo unspecified),23.7*,1.17
Nc1ccc(-c2nc3cc(N)c(Cl)cc3[nH]2)cc1,5.51*,-6.2
Cn1c(=O)c2c(SCC(=O)Nc3ccc(F)cc3)nc(-c3ccco3)nc2n(C)c1=O,x,-2.1
CN(Cc1ccccc1)c1nnc(NC(=O)NCc2ccccc2)s1,7.97*,-1.3
COc1ccc(CN2CSC3=C(C#N)C(c4cccc(OC)c4)CC(=O)N3C2)cc1 (stereo unspecified),-0.14,7.6*
O=C(NC1CC1)c1ccc(Cn2c(=O)c3cccn3c3cccnc32)cc1,-0.05,x
Cn1nc(C(=O)NCCCN2CCOCC2)c2c1-c1ccccc1S(=O)(=O)C2,1.22,-1.4
CC1CCN(C(=O)C(Cc2ccccc2)NS(=O)(=O)c2ccc3c(c2)CCC(=O)N3)CC1 (stereo unspecified),x,-1.85
ON(Cc1ccccc1)Cc1ccccc1,x,-1.33
COc1cc(C2CC(=O)Nc3nc(N)[nH]c(=O)c32)ccc1O (stereo unspecified),-1.22,-1.86
Nc1nc2c(s1)c(=O)[nH]c(=O)n2-c1ccccc1,1.22,0.38
COc1cc(-c2nc(-c3ccccc3)c(-c3cccs3)[nH]2)cc(OC)c1O,x,0.89
CC(C)CNc1cc(N2CCOCC2)c2noc3c2c1C(=O)c1ccccc1-3,-3.67,9.15*
SMILES,HIV TAR-Tat,CDC25B CDK2 inh
Cc1nc(N2CCC(C(=O)O)CC2)c2c(C)c(C)sc2n1,4.79*,x
Cc1ccc(-c2nc(SCC(=O)Nc3ccc(C)c(C)c3)n3[nH]c(=O)cc3n2)cc1,19.1*,x
O=c1c(O)c(-c2ccc(O)c(O)c2)oc2cc(O)ccc12,3.65,x
C=CCN1C(=O)C(O)(CC(=O)c2ccc(C)s2)c2cc(Br)ccc21 (stereo unspecified),-0.67,-2.22
CCCN(CCC)C(=O)c1cc2c(s1)-c1ccccc1S(=O)(=O)C2,2.31,-2.02
Cc1cc(NC(=O)Cn2cnc3c(nnn3Cc3ccc(Cl)cc3)c2=O)no1,x,-1.83
COc1ccc2c(c1)Cc1sc(NC(=O)c3ccc(Br)cc3)nc1-2,-1.74,17.7*
CC1CCCC(C)N1C(=O)c1noc2c1CC(C(C)(C)C)CC2 (stereo unspecified),-0.43,-1.03
CCC1CN(C(=O)Nc2cc(OC)ccc2OC)c2cc(Cl)ccc2O1 (stereo unspecified),0.96,x
CCN(CC)c1ccc2nnc(CCC(=O)O)n2n1,1.42,-1.09
O=C1OCc2cc(NS(=O)(=O)c3ccc(C4CCCCC4)cc3)ccc21,-0.72,-0.57
CC1Sc2ccc(S(=O)(=O)NC3CCCC(C)C3C)cc2NC1=O (stereo unspecified),2.21,x
Cc1ccccc1Cn1c(/C=C/c2ccco2)nc2ccccc21,-6.72,3.55*
CC(C)NC(=O)c1sc(=S)n2c1[nH]c(=O)c1ccc(C(=O)NC(C)c3ccccc3)cc12 (stereo unspecified),0.68,x
COc1ccc(Br)cc1C1CC(=O)N2CN(C)CSC2=C1C#N (stereo unspecified),3.31,5.05
CCOC(=O)c1nc(N)c(=O)n(-c2ccc(C)cc2)n1,x,-7.1
CCOc1cc(C2C3=C(CCCC3=O)N(C)C3=C2C(=O)CCC3)cc(Cl)c1O,0.39,-0.94
CN1C(=O)CSc2ccc(NC(=O)NCc3cccnc3)cc21,0.5,4.78*
COc1ccc(N)cc1-n1c(C)ccc1C,10.4*,1.93
O=C(O)c1ccc2nc3c(nc2c1)-c1cccc2cccc-3c12,5.9*,-2.6
O=c1cc(COc2ccccc2)nc2sccn12,-0.02,-1.33
O=C(CSc1nnc2c3ccccc3nc(-c3ccccc3)n12)NC1CCCC1,1.08,x
C/C(CC(C)(C)Nc1ccccc1)=N\O,x,14.1*
Cn1c2c(c(=O)n(C)c1=O)CN(Cc1cccnc1)CN2,-0.87,-1.84
CCOC(=O)C1CCN(c2ncnc3sc(C(=O)O)c(C)c23)CC1,15.9*,x
SMILES,HIV TAR-Tat,CDC25B CDK2 inh
O=C(O)c1cc(=O)c2cccc(O)c2[nH]1,5.31*,x
COc1ccc2c(c1)c(=O)oc1cc3oc(C)c(-c4ccccc4)c3cc12,-1.61,-1.6
CC1(C)CCc2cc(/C=C(\C#N)C(=O)c3cccc(C(F)(F)F)c3)ccc2O1,x,-2.04
Cc1ccc(N2C(=O)NC(=O)/C(=C/c3cc(C)n(-c4ccc(-c5ccccc5)cc4)c3C)C2=O)cc1,x,-4.95
CCCNC(=O)Nc1ccc2nc3n(c(=O)c2c1)CCCC3,1.41,x
Cc1nc(-c2csc(S(=O)(=O)Nc3ccc(-c4ccno4)cc3)c2)no1,1.78,x
Cc1cc(=O)c2c(O)c3c(O)cc(O)c4c5c(O)cc(O)c6c(O)c7c(=O)cc(C)c8c1c2c(c34)c(c65)c78,7.83*,x
Cc1nc(CNC(=O)[C@H]2CSCN2C(=O)Nc2ccc(Br)cc2F)cs1,1.2,x
O=C(NC1CCSC1=O)c1ccc(-c2ccccc2)cc1 (stereo unspecified),2.03,-3.17
O=c1c2cn[nH]c2nc(SCc2cc(=O)n3ccccc3n2)n1-c1ccccc1Cl,x,-1.49
CC1CC(C)CN(c2cc(NCC(=O)O)c3c4c(onc24)-c2ccccc2C3=O)C1 (stereo unspecified),-5.77,12.3*
CSc1cccc(NC(=O)C2CC3CSCN3C23C(=O)N(C)c2ccccc23)c1 (stereo unspecified),1.11,x
N#CC1=C2SCN(Cc3ccco3)CN2C(=O)CC1c1cccs1 (stereo unspecified),1.19,2.51
O=C(Nc1ccc2c(c1)OCO2)c1ccc(Cn2nc(N3CCN(c4ccccc4)CC3)ccc2=O)o1,17.1*,x
CCS(=O)(=O)N1CCCc2ccc(NS(=O)(=O)c3cc(F)ccc3F)cc21,-0.35,x
Cc1ccccc1N1CSC2=C(C#N)C(c3ccc(F)cc3)CC(=O)N2C1 (stereo unspecified),-1.91,4.36*
CCOC(=O)c1c(N)sc(SSc2sc(N)c(C(=O)OCC)c2C)c1C,x,4.41*
COc1ccc(OC)c(-c2cc(C(=O)Nc3sc4c(c3C(N)=O)CCCC4)no2)c1,x,-1.52
C[C@](N)(Cc1ccc(O)cc1)C(=O)O,x,0.99
